The source made the active and inactive calls. The call rests on the fitted dose curve.
Experiments:
Test in all cases: Confirmatory Screen for Target Class Profiling of Small Molecule Inhibitors of Methyltransferases (AID 1745852); on activity change, negative = inhibition: on the % scale 0 is the no-effect control and ±100 the full control effect
[1] = target: Catechol O-methyltransferase (Homo sapiens) (UniProt P21964); conditions: MTase-Glo luminescence, SAH detection, recombinant enzyme; measured here: COMT max response; stronger effect = lower value
Chain of Catechol O-methyltransferase (Homo sapiens) (P21964 whole entry, looked up): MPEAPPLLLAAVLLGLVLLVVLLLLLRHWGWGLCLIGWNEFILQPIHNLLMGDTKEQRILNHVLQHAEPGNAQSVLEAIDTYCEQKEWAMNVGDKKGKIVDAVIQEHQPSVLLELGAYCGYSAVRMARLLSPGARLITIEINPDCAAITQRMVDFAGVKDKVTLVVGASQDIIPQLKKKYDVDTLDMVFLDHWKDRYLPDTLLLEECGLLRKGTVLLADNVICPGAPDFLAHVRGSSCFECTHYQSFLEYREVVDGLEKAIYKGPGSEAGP

[2] = target: Guanidinoacetate N-methyltransferase (Homo sapiens) (UniProt Q14353); conditions: MTase-Glo luminescence, SAH detection, recombinant enzyme; activity change, negative = inhibition: at 57.3 µM (top of the series) unless noted; series mostly up to 57.3 µM
[3] = target: Nicotinamide N-methyltransferase (Homo sapiens) (UniProt P40261); conditions: MTase-Glo luminescence, SAH detection, recombinant enzyme; measured here: NNMT max response; stronger effect = lower value
Chain of Nicotinamide N-methyltransferase (Homo sapiens) (P40261 whole entry, looked up): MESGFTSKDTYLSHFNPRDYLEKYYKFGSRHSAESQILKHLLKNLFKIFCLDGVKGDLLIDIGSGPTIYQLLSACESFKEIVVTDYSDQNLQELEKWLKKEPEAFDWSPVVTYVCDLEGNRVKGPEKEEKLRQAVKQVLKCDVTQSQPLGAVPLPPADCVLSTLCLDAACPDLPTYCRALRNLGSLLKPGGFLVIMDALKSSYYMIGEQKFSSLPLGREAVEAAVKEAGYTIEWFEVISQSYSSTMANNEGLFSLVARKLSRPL

[4] = target: Phenylethanolamine N-methyltransferase (Homo sapiens) (UniProt P11086); conditions: MTase-Glo luminescence, SAH detection, recombinant enzyme; measured here: PNMT max response; stronger effect = lower value
Chain of Phenylethanolamine N-methyltransferase (Homo sapiens) (P11086 whole entry, looked up): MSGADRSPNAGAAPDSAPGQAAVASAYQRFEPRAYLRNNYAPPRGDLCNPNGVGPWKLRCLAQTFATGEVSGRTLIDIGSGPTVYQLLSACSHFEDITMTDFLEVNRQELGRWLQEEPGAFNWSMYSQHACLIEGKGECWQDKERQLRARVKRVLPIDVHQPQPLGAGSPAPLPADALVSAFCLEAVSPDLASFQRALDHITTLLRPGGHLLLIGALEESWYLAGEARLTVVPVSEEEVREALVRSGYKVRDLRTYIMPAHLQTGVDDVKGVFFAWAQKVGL
Potency means the concentration at half of the fitted maximal effect.

Row | Structure (SMILES) | activity [1] | activity change, negative = inhibition [2] | activity [3] | activity [4] | Potency [2]
1 | c1ccc(CO[C@H]2COCCN(c3nc4ccccc4o3)C2)cc1 | 1.17% | 2.9% [at 85.7 µM] | -5.26% | -0.271% | –
2 | COc1ccnc(-c2nnc3ccc(Nc4cc(OC)c(OC)c(OC)c4)nn23)c1 | -13.7% | -8.44% [at 85.7 µM] | -18% | -25.6% | –
3 | O=C(CC1CCCC1)N1CCC(Nc2cccnc2)C1 (stereo not given) | -11% | -10.5% | -14.6% | -7.86% | –
4 | CCc1cc2c(cc3n2CC(C)(C(=O)NC2CCC(C)CC2)N(C(C)CCc2ccco2)C3=O)s1 (stereo not given) | -10.7% | -18.6% | -6.06% | -12.3% | –
5 | O=C(O)c1ccc2c(c1)C1C=CCC1C(c1ccc(Cl)cc1)N2 (stereo not given) | -24.7% | – | -22.4% | -23.3% | 42.9 µM (active)
6 | CC1CCN(CCCNC(=O)CCc2nnc3n(Cc4ccccc4Cl)c(=O)c4ccccc4n23)CC1 | -11.4% | -3.45% | -14.4% | -7.41% | –
7 | Cn1nccc1-c1cc2c(cn1)CN(Cc1ccncc1)CCN2 | 1.75% | 1.99% [at 85.7 µM] | -4.82% | 0.453% | –
8 | CN(CCc1nc2ccc(Cl)cc2[nH]1)c1cc(C2CC(O)C2)nc(N)n1 (stereo not given) | 4.84% | 2.73% | -2.79% | 3.63% | –
9 | O=C(CCC[C@@H]1[C@H]2CCCN3CCC[C@@H](CN1Cc1ccccc1)[C@@H]23)Nc1cccnc1 | -3.16% | -5.99% | -11.8% | -2.62% | –
10 | CCCCNC(=O)c1cccc(-c2cc(N3CCN(C)CC3)nc(N)n2)c1 | -2.86% | -5.28% | -3.76% | -4.09% | –
11 | COCCNc1cc(-c2noc([C@@H]3CCCN3CC(C)C)n2)ccn1 | 3.05% | 1.02% [at 85.7 µM] | -4.35% | 2.32% | –
12 | Cc1cnc(CCNC(=O)c2cccs2)n1C1CCC1 | 0.518% | 3.29% | 8.96% | 6.31% | –
13 | CCCC1c2cccn2CCN1C(=O)Nc1cc(Cl)c(OC)cc1OC (stereo not given) | -9.49% | -6.89% | -17.5% | -8.84% | –
14 | CC(CNC(=O)c1nnn2c1c(=O)[nH]c1cc(F)ccc12)c1ccccc1 (stereo not given) | -11.1% | – | -18.2% | -15.8% | 0.271 µM (active)
15 | Cc1ccc(Cn2c(=O)c3ccccc3n3c(CCC(=O)NCCCN4CCN(C)CC4)nnc23)cc1 | -2.75% | -1.36% | -12.5% | 3.42% | –
16 | CC(C)CCn1c(=O)c2ccccc2n2c(CCC(=O)N3CCN(c4cccc(Cl)c4)CC3)nnc12 | 1.55% | 1.8% | -55.2% | -8.01% | –
17 | CC1CCCCN1CCCNC(=O)Cn1ccc2cc(S(=O)(=O)N3CCCCC3)ccc21 (stereo not given) | 1.36% | 0% | 0.0396% | -0.622% | –
18 | COc1cccc(NC(=O)Cn2c(=O)oc3cc(S(=O)(=O)N4CCCCC4C)ccc32)c1 (stereo not given) | 0.845% | -1.86% | -2.27% | -70.8% | –
19 | Cc1noc2c(N3CCOCC3)cc(-c3cccs3)nc12 | -4.75% | 2.07% [at 85.7 µM] | -22.1% | -11.9% | –
20 | Cc1ccc(S(=O)(=O)c2nnn3c2nc(N2CCC(N4CCCCC4)CC2)c2ccccc23)cc1C | -1.85% | 0% | -9.07% | -3.83% | –

Row | Structure (SMILES) | activity [1] | activity change, negative = inhibition [2] | activity [3] | activity [4] | Potency [2]
21 | CC(=O)NC1CC2(CCN(Cc3ccc(O)cc3)CC2)c2ccccc21 (stereo not given) | 6.67% | 7.28% [at 85.7 µM] | 12.2% | 5.3% | –
22 | COc1ccc(NC(=O)C(C)(C)Oc2nn(CC3CC3)c3ccc(CN4CCCC4)cc23)cc1 | 8.52% | 9.81% | 5.5% | 9.18% | –
23 | COc1cccc2c1OCCCN(c1cc(C3CC(O)C3)nc(N)n1)C2 (stereo not given) | 5.04% | 6.51% | 3.54% | 4.23% | –
24 | Cc1noc(C)c1[S+](=O)([O-])N1CCn2c(nn(-c3ccc(C(F)(F)F)cc3)c2=O)C1 | -1.02% | -1.81% | -3.73% | -10.3% | –
25 | COc1cccc(N2C(=O)NC(=NC3CCCCC3)C23CCCN(CC2CCCCC2)C3)c1 (stereo not given) | -0.686% | 10.7% | -50.3% | 1.19% | –
26 | COc1ccc(-c2cc3nc4c(c(=O)n3[nH]2)CN(C(=O)CN(C)S(=O)(=O)c2cnc[nH]2)CC4)cc1 | -19.9% | – | -27.5% | -19.5% | 21.5 µM (active)
27 | COc1ncccc1-c1cc2c(ccn2CC2CCN([S+](C)(=O)[O-])CC2)c(N2CCOCC2)n1 | -8.55% | 1.38% | -94.7% | -10.8% | –
28 | COc1ccccc1CC(=O)N1CCCc2ncc(C(=O)Nc3cccc(Cl)c3)cc21 | 2.46% | 2.54% [at 85.7 µM] | 9.05% | 3.39% | –
29 | COCCCN1C(=O)c2cc3c(OC)ccc(OC)c3n2CC1(C)C(=O)NC1CCCCC1 (stereo not given) | -9.18% | -5.66% | -20.2% | -10% | –
30 | Cn1cnc(CN2CCNc3cc(Nc4ccccc4)ncc3C2)c1 | 7.14% | 2.31% [at 85.7 µM] | 4.88% | -5.41% | –
31 | CCOc1cc(CNc2ccc(C(=O)O)cc2)ccc1OCc1ccccc1 | -41.3% | 0.912% | -22.2% | -2.65% | –
32 | COc1ccc2c(c1)C(CN1CCN(c3ccc4oc(C(=O)O)cc4c3Cl)CC1)=CC(C)(C)CO2 | -4.38% | 0.273% | -9.6% | 3.5% | –
33 | CCCCN1C(=O)c2cc(C(=O)Nc3cc(C)cc(C)c3)nn2CC1(C)C(=O)NC1CCCC1 (stereo not given) | -1.58% | 0% | 1.44% | -4.22% | –
34 | COc1ccc(S(=O)(=O)NC[C@H]2Cn3c(-c4ccc(Cl)cc4)cnc3CO2)cc1 | -8.66% | -2.1% [at 85.7 µM] | -23.7% | -17.1% | –
35 | COc1ccc(CNc2cc3c(cn2)CN(C)CCN3)cc1OC | 6.61% | 1.57% [at 85.7 µM] | 0.597% | 7.35% | –
36 | O=C(CCCc1nnc2n3nc(-c4ccccc4)nc3c3ccccc3n12)NCCN1CCCC1 | 3.65% | 0% | -3.84% | 0% | –
37 | CC1(C)[C@H](Cc2cc(-c3ccccc3)on2)C[C@@H]1NCC1CC1 | 1.83% | -0.152% [at 85.7 µM] | -6.44% | -13.1% | –
38 | O=C(O)c1ccc(Nc2nc3ccccc3n3cnnc23)cc1 | -82.3% | – | -79.6% | -46% | 19.3 µM (active)
39 | CCCn1c(=O)c2ccccc2n2c(=O)n(CC(=O)c3cc(C)ccc3C)nc12 | 1.84% | 0% | -36.8% | -0.0841% | –
40 | CC(C)CCn1c(=O)c2ccccc2n2c(CCC(=O)N3CCN(c4ccc(F)cc4)CC3)nnc12 | 1.78% | 0% | -61.2% | -6.79% | –

Row | Structure (SMILES) | activity [1] | activity change, negative = inhibition [2] | activity [3] | activity [4] | Potency [2]
41 | COC1CCN(c2cc(-c3ccsc3)nc3c(C)noc23)CC1 | -4.15% | -0.422% [at 85.7 µM] | -17% | -10.4% | –
42 | N#Cc1ccccc1-c1cc2c(ccn2Cc2ccncc2)c(N2CCOCC2)n1 | -6.69% | -0.304% [at 85.7 µM] | -6.24% | -4.65% | –
43 | CCCC1c2cccn2CCN1C(=O)Nc1ccc(Br)cc1F (stereo not given) | -8.21% | -4.98% | -17% | -10.2% | –
44 | O=C(NCCc1ccc(Cl)cc1)c1ccc2c(=O)[nH]c3c(C(=O)NC4CCCC4)sc(=S)n3c2c1 | -38.3% | – | -77.1% | -66.5% | 27.1 µM (active)
45 | Cc1ccc(Cn2c(=O)c3ccccc3n3c(CCC(=O)NCCN4CCCC4)nnc23)cc1 | -6.32% | -1.98% | -16.1% | -2.34% | –
46 | CCc1ccc(N2C(=O)c3cc4sccc4n3CC2(C)C(=O)NC2CCCCCC2)cc1 (stereo not given) | -4.01% | 0.902% | -5.2% | -7.25% | –
47 | COc1ccc(-c2nnc3n(CCc4ccccc4)c(=O)c4ccccc4n23)c(OC)c1 | -4.93% | -5.05% | -9.89% | -5.15% | –
48 | COc1cccc(Nc2cc3c(cn2)CN(Cc2cccnc2)CCN3)c1 | 1.92% | 2.65% [at 85.7 µM] | -7.33% | -8.41% | –
49 | CC(C)Cn1c(=O)c2ccccc2n2c(CCC(=O)Nc3ccc(F)c(F)c3)nnc12 | -1.85% | 1.46% | -38.2% | -5.35% | –
50 | Cc1cnc(CCNC(=O)Nc2ccc3c(c2)OCCO3)n1C1CCC1 | 2.74% | -0.0713% | -5.7% | 1.37% | –
51 | Cc1ccc(Cn2c(=O)c3ccccc3n3c(-c4cccc(C)c4)nnc23)cc1 | -4.65% | 2.78% | -4.69% | -4.19% | –
52 | CN(C)c1nc2c(c(N3C[C@@H](CN4CCCC4)[C@@H](CO)C3)n1)CCCC2 | 4.35% | 2.26% | 3.39% | 3.79% | –
53 | COc1ccc(OCc2cc(C(=O)NC(CO)C(C)C)no2)c2ccccc12 (stereo not given) | 3.87% | 1.38% | 5.13% | 0.331% | –
54 | COc1ccc(-c2cc(C(=O)NCc3cccnc3)c3c(c2)N(C)CCO3)cc1OC | 3.17% | 8.84% [at 85.7 µM] | -0.0858% | -0.493% | –
55 | Cc1ccsc1CCNC(=O)Cn1c(=O)oc2cc(S(=O)(=O)N3CCCC3)ccc21 | -8.14% | -1.17% | -5.53% | -81.8% | –
56 | CC(C)CCNC(=O)c1ccc2c(=O)[nH]c3c(C(=O)NC(C)C)sc(=S)n3c2c1 | -37.8% | – | -37.9% | -33.6% | 27.1 µM (active)
57 | CCn1cc(CN2CCCC23CCN(c2cc(C)nc4ccccc24)CC3)c(C)n1 | 3.11% | 4.01% | -3.44% | 6.12% | –
58 | COc1ccc(OC)c2c1cc1n2CC(C)(C(=O)NC2CCCCC2)N(Cc2ccccn2)C1=O (stereo not given) | -7.35% | -3.03% | -22.4% | -6.38% | –
59 | Cc1ccc(N(C)S(=O)(=O)c2ccc3c(c2)n(C)c(=O)n3C)cc1 | -6.35% | – | -47% | -7.47% | 0.192 µM (active)
60 | c1ccc(Cn2cc(CN3CCN(c4ccncc4)CC3)c(-c3cc4ccccc4o3)n2)cc1 | 5.39% | 12.1% | 1.15% | 6.65% | –
